Among the data in PubChem BioAssay (NCI) are growth values, retold here.

Compounds without any hit were thinned out: in the full panel of roughly 83,000, 20% have a hit.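 Values shown are percent growth following 48 h exposure of cells in 96-well plates to a single concentration of compound; below 10 was considered active.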 Values without a mark were called inactive. Active and inactive are the calls of the source.

The test relates to T-47D breast. Description: NCI-60 one-dose screen, 48 h (100 = growth as untreated, 0 = no growth, -100 = all killed). The note with it: 10 µM unless noted.
`O=C1N=c2cc3c(cc2=C/C1=C/c1sc(=S)n(CCc2ccc(O)cc2)c1O)OCCO3`: the growth was 81.5%. Under `O=Cc1c[nH]c2ccc(-c3csc4ccccc34)cc12` stands 70.7%; under `O=C(Nc1ccccc1)Nc1cccc(Oc2nnc(Cl)c3ccccc23)c1`, -18% (active); under `NC(=O)c1ccc[n+]([C@@H]2O[C@H](COP(=O)([O-])OP(=O)(O)OC[C@H]3O[C@@H](n4cnc5c(N)ncnc54)[C@H](O)[C@@H]3O)[C@@H](O)[C@H]2O)c1`, 114%. Under `O=C1CCc2c(sc3[nH]c(=S)n(-c4ccc(OC(F)(F)F)cc4)c(=O)c23)C1` stands 20.3%; under `CC1(C)CC[C@]2(C(=O)N3CCOCC3)CC[C@]3(C)C(=CC[C@@H]4[C@@]5(C)CC[C@H](OC(=O)c6cccnc6)C(C)(C)[C@@H]5CC[C@]43C)[C@@H]2C1`, 54.7%; under `COC(=O)[C@]12CC[C@@H](C)[C@H](C)[C@@H]1C1=CC[C@@H]3[C@@]4(C)C(C=O)=C[C@@](C)(COC(=O)c5ccco5)C4=CC[C@@]3(C)[C@]1(C)CC2`, -8.1% (active).

For `O=[N+]([O-])c1ccc(-c2cc(-c3ccc(Nc4nc(Nc5ccc(Cl)cc5)nc(Nc5ccc(Cl)cc5)n4)cc3)no2)cc1`, the growth is 97.2%.

Consider `CCCCCS(=O)(=O)Nc1ccc(C(=O)O)cc1`, for which the growth is 89.2%. Turning to `COc1ccc(-c2ccc3c(c2)sc2nc(-c4ccc(F)cc4)cn23)cc1`, the growth was 55.1%. Under `NC(=N\N=C/c1ccccc1[N+](=O)[O-])/C(N)=N\N=C/c1ccccc1[N+](=O)[O-]` stands 104%.
